Screening data: PubChem, National Center for Advancing Translational Sciences (NCATS)
Many of the other results were omitted from the sample, so hits are more common in it than they were.
PGK inhibitor = qHTS Assay to Find Inhibitors of Phosphoglycerate Kinase; Phosphoglycerate kinase, glycosomal (Trypanosoma brucei brucei), P07378; PGK/GAPDH coupled, Kinase-Glo luminescence, 60 min; Potency, µM (doses to about 57.5 µM), actives largely listed as inhibitors; 0.043% of 380,000 active; AID 602233, 2012; also: nearly all actives have a fitted effect of over 60% in size
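Recombinant glycosomal PGK reaction used 1,3-bisphosphoglycerate generated in-well by GAPDH (100nM final) in 100mM TEA pH 7.6, 5mM MgCl2, 0.01% Tween-20. After 60 minutes at room temperature, ATP was read by Kinase-Glo Plus luminescence end-point.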
Tb PFK inh-1 = qHTS Assay to Find Inhibitors of T. brucei phosphofructokinase; ATP-dependent 6-phosphofructokinase (Trypanosoma brucei brucei), O15648; T. brucei PFK, ADP-Glo luminescence; Potency, µM (titrated, usually from 57.5 µM), hits mostly inhibitors; 0.17% of 330,000 active; AID 485367, 2010; also: nearly all actives have a fitted effect of over 60% in size
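Activity is normalized to no-enzyme wells (full inhibition) and 1.25 nM enzyme wells (no inhibition). Reaction: 0.5 mM F6P, 0.1 mM ATP, 45 min RT, ADP-Glo luminescence; concentration-response curves fitted and classed by quality.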
Pin1 inh = qHTS Assay to Find Inhibitors of Pin1. Peptidyl-prolyl cis-trans isomerase NIMA-interacting 1 (Homo sapiens), Q13526. Pin1 FP peptide displacement, HiFluor488, 10 min. Potency, µM (series often up to 115 µM), hits mostly inhibitors. 0.009% of 390,000 active. AID 504891, 2011; active = well fitted inhibition curve with a large enough effect in the polarisation, with a control signal flat, not every such curve was filed as active; inconclusive = small, poorly fitted or top-dose-only effect, or effect the other way, or a change in a side signal; inactive = no such curve, though single readings can be large or run the other way; the % refers to the polarisation
Target sequence (Q13526 whole entry, looked up): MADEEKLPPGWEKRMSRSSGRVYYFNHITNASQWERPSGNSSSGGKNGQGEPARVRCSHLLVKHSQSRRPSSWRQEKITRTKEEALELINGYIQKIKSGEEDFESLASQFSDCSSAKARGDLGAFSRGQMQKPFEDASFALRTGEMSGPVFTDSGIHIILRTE
PI5P4Ka inh = qHTS for Inhibitors of phosphatidylinositol 5-phosphate 4-kinase (PI5P4K); max response, %; PI5P4Kalpha enzyme, ADP-Glo luminescence, 60 min; stronger effect = lower value; Phosphatidylinositol 5-phosphate 4-kinase type-2 alpha (Homo sapiens), P48426; 1.2% of 330,000 active; AID 652105, 2013; active = max response of -50% or lower; inconclusive = between -30% and -50%; inactive = -30% or higher; also: value at the top dose of about 77 µM
Target sequence (P48426 whole entry, looked up): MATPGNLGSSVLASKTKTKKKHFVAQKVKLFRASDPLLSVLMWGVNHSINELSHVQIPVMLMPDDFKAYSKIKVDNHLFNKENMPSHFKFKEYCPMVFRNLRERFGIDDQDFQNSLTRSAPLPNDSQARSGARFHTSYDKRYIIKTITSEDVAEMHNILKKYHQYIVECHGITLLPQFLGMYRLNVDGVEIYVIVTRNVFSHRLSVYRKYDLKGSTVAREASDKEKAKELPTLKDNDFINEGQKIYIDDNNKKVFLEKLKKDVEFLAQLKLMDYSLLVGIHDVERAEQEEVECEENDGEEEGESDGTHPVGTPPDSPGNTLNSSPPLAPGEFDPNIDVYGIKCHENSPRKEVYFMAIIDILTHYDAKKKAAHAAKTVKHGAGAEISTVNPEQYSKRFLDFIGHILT
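ADP-Glo luminescence end-point read after a 60 min room-temperature kinase reaction of PI5P4Kalpha plus substrate, initiated with ATP at 5 microM final. Buffer: 0.038 M HEPES pH 7.4, EGTA, 0.1% CHAPS, 5% DMSO.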
PI4K2A block = qHTS for small molecular inhibitors of PI4K2A | Phosphatidylinositol 4-kinase type 2-alpha (Homo sapiens), Q9BTU6 | activity change, negative = inhibition, % at 76.9 µM | 0.13% of 420,000 active | purified PI4K2A, ADP-Glo luminescence, 1 h; stronger effect = lower value | AID 1346378, 2018; in the data active = activity change below about -50%; inconclusive = mostly about -30% to -49%
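In this quantitative HTS, ADP production by PI4K2A was quantified luminescently after 1 h at ambient temperature; 100 microM adenosine served as plate-quality control.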
TbPFK ATP = Tb PFK orthogonal confirmatory assay using ATP depletion (Kinase-Glo Plus) as an alternative measure of Tb PFK activity: Hit Validation | shares compounds with Tb PFK inh-1 | 47% of 1,100 active | Tb PFK enzyme, ATP depletion, Kinase-Glo Plus luminescence | Potency, µM (series often up to 57.5 µM); calls by dose curve; also: nearly all actives have a fitted effect of over 60% in size
Tb PFK inh-2 = Inhibitors of T. brucei phosphofructokinase: Hit Validation; purified T. brucei PFK, ADP-Glo luminescence, 45 min; Potency, µM (highest dose often 57.5 µM), most hits filed as inhibitors; shares compounds with Tb PFK inh-1; 41% of 1,100 active; also: nearly all actives have a fitted effect of over 60% in size
A number is an active result; . = inactive; ? = inconclusive; / = no result given. Unless noted, calls follow the shape of the dose curve; as a rule, active = well fitted curve in the direction sought with a large enough effect; inconclusive = small, poorly fitted or top-dose-only effect, or another doubt; inactive = no such curve, though single readings can be large; an effect the other way counts as inactive or inconclusive.

SMILES | PGK inhibitor | Tb PFK inh-1 | Pin1 inh | PI5P4Ka inh | PI4K2A block | TbPFK ATP | Tb PFK inh-2
CCOc1ccc(C(c2c(C)[nH][nH]c2=O)c2c(C)[nH][nH]c2=O)cc1OC | . | ? | . | . | . | ? | .
Nn1c(SCC(=O)Nc2cccnc2Cl)nnc1-c1ccccc1 | . | ? | . | ? | . | 9.53µM | 10.7µM
Cc1c(N=Cc2ccc(O)c(Br)c2)cccc1[N+](=O)[O-] | . | 26.9µM | . | . | . | ? | ?
COc1ccc2c(c[n+](C)c3c4cc5c(cc4ccc23)OCO5)c1OC | / | / | / | / | . | / | /
CCOP(=O)(OCC)c1nc(-c2ccc(F)cc2)oc1NCc1ccccc1 | . | . | ? | . | . | / | /
CCc1nc(SC)ncc1C(=O)Nc1ccc(Cl)cc1C(=O)c1ccccc1 | . | / | . | / | . | / | /
COc1cccc(NC(=O)c2cccn(Cc3ccccc3C)c2=O)c1 | . | / | ? | / | . | / | /
COc1ccc2c(c1)c(CCN1CCOCC1)c(C)n2C(=O)c1cccc(Cl)c1Cl | / | / | / | / | . | / | /
COc1ccccc1C(=O)NCC(=O)OCC(=O)Nc1ccc2[nH]c(=O)[nH]c2c1 | . | 26.9µM | . | . | . | ? | ?
C[C@]12C/C(=C/O)C(=O)C[C@@H]1CC[C@@H]1[C@@H]2CC[C@@]2(C)[C@H]1CC[C@]2(C)O | / | / | / | / | . | / | /
CCCCn1c(=O)c(C(=O)Nc2nnc(C(C)C)s2)c(O)c2ccccc21 | / | . | / | / | / | / | /
CCn1c(O)c(/C=N/NC(=O)c2ccncc2)c(=O)n(CC)c1=S | . | . | ? | . | . | / | /
CCOC(=O)Cc1csc(-n2sc3ccccc3c2=O)n1 | . | 10.7µM | . | -106.9 | . | ? | ?
N#CC1=C(N)C(C#N)(C#N)C(c2ccc[nH]2)C2CCCC=C12 (stereo unspecified) | / | ? | ? | / | . | . | .
O=C(COC(=O)c1cccc(O)c1)Nc1ccc(Cl)cc1C(=O)c1ccccc1 | . | . | . | . | . | / | /
Nc1ccc(Cl)cc1C(=O)c1ccccc1F | / | / | / | / | . | / | /
CCCC(C)c1nnc(NC(=O)c2cc(C(=O)OC)cc([N+](=O)[O-])c2)s1 (stereo unspecified) | . | 23.9µM | . | / | . | 6.75µM | 15.1µM
COc1cccc(OCCc2c(C)n[nH]c2C)c1 | . | 26.9µM | . | / | . | ? | ?
COc1ccccc1NC(=O)COC(=O)c1cc(C)n(C2CC2)c1C | . | . | . | . | . | / | /
COc1cccc(NC(=S)Nc2ccc(O)cc2)c1 | . | ? | . | ? | . | ? | .
Nc1ccc2nc(-c3cccc(-c4nc5ccc(N)cc5[nH]4)c3)[nH]c2c1 | . | ? | ? | . | . | . | .
C[C@]12CC[C@H]3[C@@H](CCC4=CC(=O)CC[C@@H]43)[C@@H]1CC[C@@H]2OC(=O)CCc1ccccc1 | / | / | / | / | . | / | /
CCC(c1nnnn1-c1ccc2c(c1)OCCO2)N1CCC2(CC1)C(=O)NCN2c1ccccc1 (stereo unspecified) | / | / | / | . | . | / | /
CC1(C)CC(=O)C2=C(C1)OC1=C(C(=O)CC(C)(C)C1)C2c1ccc(O)cc1O | . | ? | . | / | . | 1.69µM | 1.35µM
C/C=C(/C)C(=O)O[C@H]1C(C)=C2[C@H]([C@@H]1OC(=O)CCCCCCC)[C@@](C)(OC(C)=O)C[C@H](OC(=O)CCC)[C@@]1(O)[C@H]2OC(=O)[C@@]1(C)O | / | / | / | / | . | / | /
SMILES | PGK inhibitor | Tb PFK inh-1 | Pin1 inh | PI5P4Ka inh | PI4K2A block | TbPFK ATP | Tb PFK inh-2
CC(C)Oc1cccc(NC(=O)c2ccccc2C(F)(F)F)c1 | / | / | / | / | . | / | /
Cc1ncc([N+](=O)[O-])n1CC(=O)Nc1ccc(F)c(F)c1 | . | ? | . | . | . | ? | ?
C/C(=C\c1ccc(N(C)C)cc1)[N+](=O)[O-] | . | ? | . | / | . | . | ?
O=C(CSc1n[nH]c(=O)n1C1CC1)Nc1ccc(F)c(Cl)c1 | . | ? | . | . | . | ? | ?
CCC(CC)(CNC(=O)CCCO)c1cccc(OC)c1 | / | / | / | / | . | / | /
Cc1ccc(NNC(=O)Nc2ccc(Cl)cc2)nn1 | . | 23.9µM | . | . | . | 23.9µM | ?
NCC(CP(=O)(O)O)c1ccc(Cl)cc1 (stereo unspecified) | / | / | / | / | . | / | /
Cc1cc(OCC(=O)Nc2ccc(S(=O)(=O)N3CCN(C)CC3)cc2)ccc1Cl | . | 26.9µM | . | . | . | ? | ?
O=C1C(=O)c2ccccc2-c2ccccc21 | ? | . | / | . | ? | / | /
Oc1cccc2cccnc12 | / | . | . | / | . | / | /
CCNC(=O)C1CCCc2c1[nH]c1ccc(Cl)cc21 (stereo unspecified) | . | ? | . | . | . | 12µM | 21.3µM
Nc1ccccc1Sc1nc2ccccc2[nH]1 | . | ? | . | ? | . | 16.9µM | ?
O=C(Cn1cc(C(=O)c2ccccc2)c2ccccc21)NCc1ccco1 | . | . | . | . | . | / | /
